± gives the standard deviation of the averaged measurements.
These compounds were tested on Serratia marcescens K904 PosmB-luxCDABE reporter (pMQ747) (assay: PosmB-lux reporter fold induction (RLU/OD600 relative to no-compound control), highest over Biolog concentrations; higher = stronger Rcs reporter activation). Conditions: Biolog plate: PM14; well positions: C9-12; wild type K904; 4 h.
Method: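 Serratia marcescens K904 (wild type) or its isogenic ΔrcsB mutant, carrying the Rcs-dependent PosmB-luxCDABE reporter plasmid pMQ747, was grown in LB at OD600 0.1 in Biolog Phenotype MicroArray plates PM11-20 for 4 h at 30-32°C. Each compound is present at 3-4 proprietary concentrations (not stated); per the Fig. S1 legend the value given is the highest fold over those wells. Three independent trials.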
`N#CO` [Sodium cyanate] was tested, and the “PosmB-lux reporter fold induction” value was 2.06 ± 0.13.

Same assay, conditions: Biolog plate: PM14; well positions: D5-8; wild type K904; 4 h
`O=C(O)CI` [Iodoacetate] was tested, and the “PosmB-lux reporter fold induction” value was 1.93 ± 0.39.

From the supplement of paper PMC9942566
